# Laboratory results reported in PubChem BioAssay (EPA / NIEHS).
# Records with an inconclusive call do not appear. The source made the active and inactive calls. The calls were made as follows, unless noted: active = hit-call score of the fitted dose curve at least 0.9, where 1 is the maximum; inactive = score below 0.9.
# What was measured:
# [1] = ATG_PPRE_CIS: Attagene CIS-FACTORIAL HepG2 Assay for human Peroxisome Proliferator-activated Response Element (PPRE) (AID 2282958); details: HepG2 PPRE cis-element reporter, Attagene transcription factor profiling; actives raise or lower the signal
# Method in brief: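 PPRE activity in HepG2: transient cis-reporter transfection, 24 h compound incubation, reporter mRNA by RT-PCR and CE fluorescence; gain/loss fitted against DMSO.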
# [2] = ATG_RORE_CIS: Attagene CIS-FACTORIAL HepG2 Assay for human RAR-related Orphan Receptor Element (RORE) (AID 2282959); details: HepG2 Attagene cis-factorial RORE reporter, mRNA; actives raise or lower the signal
# Method in brief: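 A 24-hour exposure of transfected HepG2 hepatoma cells precedes RNA isolation and reporter RT-PCR. Labeled products are digested with HpaI and resolved by capillary electrophoresis, with gain or loss of signal scored relative to DMSO.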
# [3] = ATG_Sox_CIS: Attagene CIS-FACTORIAL HepG2 Assay for human SRY-box transcription factor (SOX) (AID 2282960); details: HepG2 Attagene cis-factorial SOX reporter, mRNA; actives raise or lower the signal
# Method in brief: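 HepG2, cis reporter units, 24 h exposure. Reporter mRNA: RT-PCR → FAM labelling → HpaI → CE fluorescence. Bidirectional fit vs DMSO.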
# [4] = target: Transcription factor Sp1 (Homo sapiens) (UniProt P08047); experiment: ATG_Sp1_CIS: Attagene CIS-FACTORIAL HepG2 Assay for human Specificity Protein 1 (Sp1) (AID 2282961); details: HepG2 Sp1 cis-reporter transcription, actives raise or lower the signal
# Chain of Transcription factor Sp1 (Homo sapiens) (P08047 whole entry, looked up, the tested form may be a part): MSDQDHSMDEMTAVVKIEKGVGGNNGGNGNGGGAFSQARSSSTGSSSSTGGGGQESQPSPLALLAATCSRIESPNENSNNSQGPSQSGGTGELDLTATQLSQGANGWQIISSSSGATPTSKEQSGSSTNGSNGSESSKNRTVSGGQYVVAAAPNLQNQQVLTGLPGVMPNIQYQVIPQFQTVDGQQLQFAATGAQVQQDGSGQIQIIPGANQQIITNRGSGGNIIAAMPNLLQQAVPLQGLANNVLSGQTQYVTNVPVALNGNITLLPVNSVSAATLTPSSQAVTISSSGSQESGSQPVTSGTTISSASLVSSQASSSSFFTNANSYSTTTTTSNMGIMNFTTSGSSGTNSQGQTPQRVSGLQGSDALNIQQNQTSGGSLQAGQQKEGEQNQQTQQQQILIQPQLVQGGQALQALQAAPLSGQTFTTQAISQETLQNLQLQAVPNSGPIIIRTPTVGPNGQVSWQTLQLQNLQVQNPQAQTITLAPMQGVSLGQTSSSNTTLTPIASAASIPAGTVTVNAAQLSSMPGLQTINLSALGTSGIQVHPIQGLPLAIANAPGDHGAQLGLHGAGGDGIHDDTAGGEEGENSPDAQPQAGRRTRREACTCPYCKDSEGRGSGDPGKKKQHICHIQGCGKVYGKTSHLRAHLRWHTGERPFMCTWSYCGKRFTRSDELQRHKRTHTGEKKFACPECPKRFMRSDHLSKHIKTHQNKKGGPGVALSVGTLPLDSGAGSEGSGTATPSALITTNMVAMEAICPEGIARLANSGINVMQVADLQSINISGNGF
# Method in brief: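 Liver-derived HepG2 cells, cis-element reporter library, 24 h treatment; RNA isolated, cDNA amplified with reporter-specific primers, FAM-labeled fragments sized on capillary analyzer. DMSO baseline, bidirectional curve fit.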
# [5] = ATG_SREBP_CIS: Attagene CIS-FACTORIAL HepG2 Assay for human Sterol Regulatory Element Binding (SREBP) (AID 2282962); details: HepG2 Attagene cis-factorial SREBP reporter, mRNA; actives raise or lower the signal
# Method in brief: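 mRNA induction of transfected cis-promoter reporters in HepG2 cells, 24 h post-dose. Detection: RT-PCR with 6-FAM-labelled products, HpaI digest, capillary electrophoresis. DMSO served as negative control and baseline.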
# [6] = target: Signal transducer and activator of transcription 3 (Homo sapiens) (UniProt P40763); experiment: ATG_STAT3_CIS: Attagene CIS-FACTORIAL HepG2 Assay for human Signal Transducer and Activator of Transcription 3 (STAT3) (AID 2282963); details: HepG2, Attagene cis-factorial STAT3 reporter transcription; actives raise or lower the signal
# Chain of Signal transducer and activator of transcription 3 (Homo sapiens) (P40763 whole entry, looked up): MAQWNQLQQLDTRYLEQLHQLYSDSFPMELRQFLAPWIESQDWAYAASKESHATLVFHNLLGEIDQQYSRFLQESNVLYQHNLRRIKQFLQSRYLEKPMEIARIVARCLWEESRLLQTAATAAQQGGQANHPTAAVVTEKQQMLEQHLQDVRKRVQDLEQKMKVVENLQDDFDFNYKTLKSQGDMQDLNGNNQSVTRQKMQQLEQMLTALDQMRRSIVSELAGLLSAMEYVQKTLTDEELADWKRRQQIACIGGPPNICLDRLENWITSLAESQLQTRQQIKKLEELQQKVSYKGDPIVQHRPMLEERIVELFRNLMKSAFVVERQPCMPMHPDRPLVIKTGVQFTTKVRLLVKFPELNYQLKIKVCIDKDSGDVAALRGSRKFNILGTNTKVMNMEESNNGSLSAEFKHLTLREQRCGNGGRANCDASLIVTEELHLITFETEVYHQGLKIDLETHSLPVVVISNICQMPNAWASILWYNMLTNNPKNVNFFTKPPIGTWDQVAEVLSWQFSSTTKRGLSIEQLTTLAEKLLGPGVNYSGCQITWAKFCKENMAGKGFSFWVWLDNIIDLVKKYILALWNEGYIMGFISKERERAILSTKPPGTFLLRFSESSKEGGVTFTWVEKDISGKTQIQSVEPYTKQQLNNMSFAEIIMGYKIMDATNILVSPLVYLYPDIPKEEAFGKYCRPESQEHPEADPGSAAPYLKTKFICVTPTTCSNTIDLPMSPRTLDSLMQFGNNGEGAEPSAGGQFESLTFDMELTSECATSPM
# Method in brief: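 Values derive from bidirectional fits relative to DMSO of reporter mRNA levels, measured by RT-PCR with capillary electrophoresis, in HepG2 cells carrying transiently transfected cis-regulated reporter units and exposed 24 h.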
# [7] = ATG_TA_CIS: Attagene CIS-FACTORIAL HepG2 Assay for human TA Basal Promoter (AID 2282964); details: HepG2 Attagene CIS-factorial TA basal promoter reporter; actives raise or lower the signal
# Method in brief: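 HepG2 cells transiently transfected with multiple reporter units under cis promoter elements, reporting endogenous transcription factor activity; this endpoint tracks the TA basal promoter as background control. Reporter mRNA after 24 h dosing measured by RT-PCR/capillary electrophoresis; bidirectional fits versus DMSO.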
# [8] = ATG_TCF_b_cat_CIS: Attagene CIS-FACTORIAL HepG2 Assay for human T-Cell-Factor with beta-catenin (TCF/b-cat) (AID 2282965); details: HepG2 TCF/beta-catenin cis-reporter transcription, actives raise or lower the signal
# Method in brief: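 Cells of the HepG2 line carry transiently transfected reporter units whose promoters respond to endogenous factors. Twenty-four hours post-dosing, reporter mRNA induction is measured by fluorescent RT-PCR and capillary electrophoresis, with DMSO as baseline.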
# [9] = ATG_TAL_CIS: Attagene CIS-FACTORIAL HepG2 Assay for human TAL Basal Promoter (AID 2282966); details: HepG2 Attagene cis-factorial TAL promoter reporter; actives raise or lower the signal;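 also: background control endpoint measuring basal TAL promoter reporter mRNA not a specific factor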
# Method in brief: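 HepG2 cells transiently transfected with multiplexed cis-promoter reporter units, dosed 24 h. Reporter mRNA quantified by RT-PCR, 6-FAM labelling, HpaI digestion and capillary electrophoresis; TAL basal promoter serves as background control, fitted bidirectionally versus DMSO.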
# [10] = ATG_TGFb_CIS: Attagene CIS-FACTORIAL HepG2 Assay for human Transforming Growth Factor (TGF) (AID 2282967); details: HepG2 Attagene CIS TGFb reporter, mRNA transcription; actives raise or lower the signal
# Method in brief: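 HepG2 cells transiently transfected with cis-promoter-driven multiple reporter units measure endogenous TF activity; reporter mRNA quantified at 24 h by RT-PCR, FAM labeling, HpaI digestion and capillary electrophoresis. Bidirectional fit vs DMSO.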
# [11] = ATG_VDRE_CIS: Attagene CIS-FACTORIAL HepG2 Assay for human Vitamin D Receptor Element (VDRE) (AID 2282968); details: HepG2 VDRE cis-reporter transcription, actives raise or lower the signal
# Method in brief: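 Cell-based multiplexed reporter format in human liver HepG2 cells, 24 h post-dose. Fluorescence from capillary electrophoresis of reporter cDNA gives the signal, with DMSO as negative control and baseline.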
# [12] = target: Nuclear receptor subfamily 1 group I member 3 (Homo sapiens) (UniProt Q14994); experiment: ATG_CAR_TRANS: Attagene TRANS-FACTORIAL HepG2 Assay for human Constitutive Androstane Receptor (CAR) (AID 2282969; active = hit-call score of the fitted dose curve at least 0.9, where 1 is the maximum;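 also: activators raise reporter mRNA above DMSO so AC50 marks induction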); details: HepG2 Attagene TRANS-FACTORIAL CAR reporter
# Chain of Nuclear receptor subfamily 1 group I member 3 (Homo sapiens) (Q14994 whole entry, looked up, the tested form may be a part): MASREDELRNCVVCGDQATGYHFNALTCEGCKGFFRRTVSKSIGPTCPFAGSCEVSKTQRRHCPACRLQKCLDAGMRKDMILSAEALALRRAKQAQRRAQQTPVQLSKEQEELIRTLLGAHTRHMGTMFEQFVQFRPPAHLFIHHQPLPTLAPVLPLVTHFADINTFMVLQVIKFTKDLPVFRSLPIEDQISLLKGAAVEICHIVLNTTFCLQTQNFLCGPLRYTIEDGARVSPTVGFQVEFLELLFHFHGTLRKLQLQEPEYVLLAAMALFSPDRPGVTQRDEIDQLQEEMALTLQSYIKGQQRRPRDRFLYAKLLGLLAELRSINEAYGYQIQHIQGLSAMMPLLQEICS
# Method in brief: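 HepG2 cells transiently transfected with GAL4-UAS reporter units; TRANS format reads activity of exogenous chimeric NR-Gal4 protein. After 24 h dosing, reporter mRNA quantified by RT-PCR, 6-FAM labelling and capillary electrophoresis; gain of signal fitted against DMSO.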
# [13] = target: X-box-binding protein 1 (Homo sapiens) (UniProt P17861); experiment: ATG_Xbp1_CIS: Attagene CIS-FACTORIAL HepG2 Assay for human X-box Binding Protein 1 (XBP1) (AID 2282972); details: HepG2 XBP1 cis-element reporter, Attagene multiplex; actives raise or lower the signal
# Chain of X-box-binding protein 1 (Homo sapiens) (P17861 whole entry, looked up, the tested form may be a part): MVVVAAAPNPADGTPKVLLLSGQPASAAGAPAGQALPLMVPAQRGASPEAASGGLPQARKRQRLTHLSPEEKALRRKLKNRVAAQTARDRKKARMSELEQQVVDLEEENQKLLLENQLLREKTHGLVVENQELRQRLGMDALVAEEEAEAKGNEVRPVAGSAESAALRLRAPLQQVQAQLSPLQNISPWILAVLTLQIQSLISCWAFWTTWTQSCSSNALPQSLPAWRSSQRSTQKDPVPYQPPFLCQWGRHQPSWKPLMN
# Method in brief: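 Fluorescence-labelled cDNA fragments from reporter transcripts, separated by capillary electrophoresis, give the signal. Source: HepG2 cells transfected with promoter-driven reporter units, harvested 24 h post-dose. DMSO served as reference for bidirectional curve fitting.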
# [14] = target: Steroid hormone receptor ERR1 (Homo sapiens) (UniProt P11474); experiment: ATG_ERRa_TRANS: Attagene TRANS-FACTORIAL HepG2 Assay for human Estrogen-Related Receptor alpha (ERRa) (AID 2282971; active = hit-call score of the fitted dose curve at least 0.9, where 1 is the maximum); details: HepG2 Attagene TRANS reporter, ERRa transactivation
# Chain of Steroid hormone receptor ERR1 (Homo sapiens) (P11474 whole entry, looked up, the tested form may be a part): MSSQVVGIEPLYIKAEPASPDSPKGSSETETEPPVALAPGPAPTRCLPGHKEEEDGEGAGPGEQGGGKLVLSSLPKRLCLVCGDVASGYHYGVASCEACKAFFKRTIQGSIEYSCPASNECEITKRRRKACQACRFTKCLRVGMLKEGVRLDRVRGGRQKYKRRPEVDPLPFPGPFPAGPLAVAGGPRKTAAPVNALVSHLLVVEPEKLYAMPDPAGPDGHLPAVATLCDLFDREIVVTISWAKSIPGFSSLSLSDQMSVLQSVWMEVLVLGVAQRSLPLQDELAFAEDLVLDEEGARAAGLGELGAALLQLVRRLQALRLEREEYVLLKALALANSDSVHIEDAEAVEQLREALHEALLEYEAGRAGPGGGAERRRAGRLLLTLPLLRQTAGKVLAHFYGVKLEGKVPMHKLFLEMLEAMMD
# Method in brief: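 HepG2 cells transiently transfected with GAL4-UAS reporter units and chimeric NR-Gal4 constructs; after 24 hour compound incubation, reporter mRNA quantified by RT-PCR, fluorescent labelling and capillary electrophoresis, gain of signal versus DMSO.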
# [15] = ATG_M_19_TRANS: Attagene TRANS-FACTORIAL HepG2 Assay for M19 Transcription Factor (Internal Marker) (AID 2282974; active = hit-call score of the fitted dose curve at least 0.9, where 1 is the maximum); details: HepG2 Attagene TRANS-FACTORIAL M19 internal marker reporter
# Method in brief: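 Transfected HepG2 (GAL4-UAS MRTUs), 24 h compound, TriZol RNA, DNase-treated RT, reporter PCR, FAM label, HpaI digest, CE fluorescence; gain vs DMSO.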
# [16] = ATG_GAL4_TRANS: Attagene TRANS-FACTORIAL HepG2 Assay for GAL4 (Internal Marker) (AID 2282976; active = hit-call score of the fitted dose curve at least 0.9, where 1 is the maximum); details: HepG2 Attagene TRANS GAL4 internal marker reporter
# Method in brief: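 Background-control readout: GAL4-UAS reporter transcript in transiently transfected HepG2 cells after 24 h compound exposure. Measured by RT-PCR, 6-FAM primer extension, HpaI digest and capillary electrophoresis; gain-of-signal fit versus DMSO.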
# [17] = target: Estrogen-related receptor gamma (Homo sapiens) (UniProt P62508); experiment: ATG_ERRg_TRANS: Attagene TRANS-FACTORIAL HepG2 Assay for human Estrogen-Related Receptor gamma (ERRg) (AID 2282977; active = hit-call score of the fitted dose curve at least 0.9, where 1 is the maximum;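 also: hits increase reporter signal over DMSO so potencies reflect activators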); details: HepG2 Attagene TRANS reporter, ERRg transactivation
# Chain of Estrogen-related receptor gamma (Homo sapiens) (P62508 whole entry, looked up, the tested form may be a part): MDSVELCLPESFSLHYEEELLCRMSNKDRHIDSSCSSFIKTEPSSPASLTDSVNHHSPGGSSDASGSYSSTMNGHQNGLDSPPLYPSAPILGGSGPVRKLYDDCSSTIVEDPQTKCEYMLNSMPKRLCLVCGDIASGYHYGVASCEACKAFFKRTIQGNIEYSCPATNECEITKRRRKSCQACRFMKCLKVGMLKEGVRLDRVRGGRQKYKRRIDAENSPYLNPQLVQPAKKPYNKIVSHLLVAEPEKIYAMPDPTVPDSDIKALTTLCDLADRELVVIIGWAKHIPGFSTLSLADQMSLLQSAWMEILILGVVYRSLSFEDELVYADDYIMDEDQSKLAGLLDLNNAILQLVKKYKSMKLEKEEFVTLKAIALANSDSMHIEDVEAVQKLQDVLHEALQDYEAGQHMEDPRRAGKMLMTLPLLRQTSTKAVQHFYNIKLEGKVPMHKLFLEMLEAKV
# Method in brief: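 Transient HepG2 transfectants, 24 h compound exposure, GAL4-UAS reporter mRNA by RT-PCR/6-FAM labelling/capillary electrophoresis; positive direction vs DMSO.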
# [18] = target: Estrogen receptor (Homo sapiens) (UniProt P03372); experiment: ATG_ERa_TRANS: Attagene TRANS-FACTORIAL HepG2 Assay for human Estrogen Receptor alpha (ERa) (AID 2282970; active = hit-call score of the fitted dose curve at least 0.9, where 1 is the maximum); details: HepG2 Attagene TRANS ERa GAL4 reporter, mRNA
# Chain of Estrogen receptor (Homo sapiens) (P03372 whole entry, looked up, the tested form may be a part): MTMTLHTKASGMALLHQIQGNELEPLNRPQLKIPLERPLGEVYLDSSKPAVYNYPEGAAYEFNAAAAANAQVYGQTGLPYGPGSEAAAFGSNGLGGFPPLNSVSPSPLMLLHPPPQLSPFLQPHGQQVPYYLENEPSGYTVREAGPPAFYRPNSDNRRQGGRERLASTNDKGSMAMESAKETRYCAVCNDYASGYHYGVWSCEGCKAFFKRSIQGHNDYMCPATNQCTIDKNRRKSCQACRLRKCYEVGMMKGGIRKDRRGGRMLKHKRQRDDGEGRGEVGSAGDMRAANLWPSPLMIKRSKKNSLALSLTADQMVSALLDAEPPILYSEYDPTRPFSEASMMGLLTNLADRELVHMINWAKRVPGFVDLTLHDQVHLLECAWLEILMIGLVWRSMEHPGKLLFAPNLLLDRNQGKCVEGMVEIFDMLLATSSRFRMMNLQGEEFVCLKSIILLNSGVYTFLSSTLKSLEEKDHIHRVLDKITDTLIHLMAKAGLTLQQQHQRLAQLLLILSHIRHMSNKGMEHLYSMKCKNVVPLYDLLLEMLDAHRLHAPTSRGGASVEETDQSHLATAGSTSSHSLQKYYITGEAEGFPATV
# Method in brief: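 HepG2 cells transiently transfected with multiplexed GAL4-UAS reporter units read out chimeric NR-Gal4 activity. After 24 h compound exposure, reporter mRNA was quantified by RT-PCR, 6-FAM labeling, HpaI digestion and capillary electrophoresis, relative to DMSO.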
# [19] = ATG_PXRE_CIS: Attagene CIS-FACTORIAL HepG2 Assay for human Pregnane X Receptor Element (PXRE) (AID 2282957); details: HepG2 Attagene CIS-FACTORIAL PXRE reporter, mRNA; actives raise or lower the signal
# Method in brief: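 HepG2 cells transiently transfected with cis-element-driven multiplexed reporter units; after 24 h chemical exposure, reporter mRNA measured by RT-PCR, 6-FAM labelling, HpaI digestion and capillary electrophoresis. Bidirectional fitting relative to DMSO.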
smiles,measurement,setting,value
C1=CCCC=CCCC=CCC1,outcome,[1],inactive
same,outcome,[2],inactive
same,outcome,[3],inactive
same,AC50,[4],165 µM (active)
same,outcome,[5],inactive
same,outcome,[6],inactive
same,outcome,[7],inactive
same,outcome,[8],inactive
same,outcome,[9],inactive
same,outcome,[10],inactive
same,outcome,[11],inactive
same,outcome,[12],inactive
same,outcome,[13],inactive
CNCc1ccc(NC(=O)c2c[nH]c3c2C(=O)CCC3)cc1,outcome,[1],inactive
same,outcome,[2],inactive
same,outcome,[3],inactive
same,outcome,[4],inactive
same,outcome,[5],inactive
same,outcome,[6],inactive
same,outcome,[7],inactive
same,AC50,[8],24.1 µM (active)
same,outcome,[9],inactive
same,outcome,[10],inactive
same,outcome,[11],inactive
same,outcome,[12],inactive
same,outcome,[14],inactive
same,outcome,[13],inactive
same,outcome,[15],inactive
same,outcome,[16],inactive
same,outcome,[17],inactive
CC(C)CCO,outcome,[1],inactive
same,outcome,[2],inactive
same,outcome,[3],inactive
same,outcome,[4],inactive
same,outcome,[5],inactive
same,outcome,[6],inactive
same,outcome,[7],inactive
same,outcome,[8],inactive
same,outcome,[9],inactive
same,outcome,[10],inactive
same,outcome,[11],inactive
same,outcome,[18],inactive
same,outcome,[13],inactive
same,outcome,[15],inactive
same,outcome,[16],inactive
CCOCCOCCOCCO,outcome,[19],inactive
same,outcome,[2],inactive
same,outcome,[3],inactive
same,outcome,[4],inactive
same,outcome,[5],inactive
same,outcome,[6],inactive
same,outcome,[7],inactive
same,outcome,[8],inactive
same,outcome,[9],inactive
same,outcome,[11],inactive
same,outcome,[13],inactive
same,outcome,[15],inactive
same,outcome,[16],inactive
CC(C)CC(C)(O)C#CC(C)(O)CC(C)C (stereo not drawn),AC50,[19],12.7 µM (active)
same,outcome,[2],inactive
same,outcome,[3],inactive
same,outcome,[4],inactive
same,outcome,[5],inactive
same,outcome,[6],inactive
same,outcome,[7],inactive
same,outcome,[8],inactive
same,outcome,[9],inactive
same,outcome,[10],inactive
same,outcome,[11],inactive
same,outcome,[13],inactive
same,outcome,[15],inactive
Cc1ccc(C)c(O)c1,outcome,[1],inactive
same,outcome,[2],inactive
same,outcome,[3],inactive
same,outcome,[4],inactive
same,outcome,[5],inactive
same,outcome,[6],inactive
same,outcome,[7],inactive
same,outcome,[8],inactive
same,outcome,[9],inactive
same,outcome,[10],inactive
same,outcome,[11],inactive
same,outcome,[12],inactive
same,outcome,[13],inactive
CC(C)=CCC/C(C)=C\CO,AC50,[19],7.34 µM (active)
same,outcome,[2],inactive
same,outcome,[3],inactive
same,outcome,[4],inactive
same,outcome,[5],inactive
same,outcome,[6],inactive
same,outcome,[7],inactive
same,outcome,[8],inactive
same,outcome,[9],inactive
same,outcome,[10],inactive
same,outcome,[11],inactive
same,outcome,[13],inactive
same,outcome,[15],inactive
CC(=O)OCCC(C)C,outcome,[19],inactive
same,outcome,[1],inactive
same,outcome,[2],inactive
same,outcome,[3],inactive
same,outcome,[4],inactive
same,outcome,[5],inactive
same,outcome,[6],inactive
same,outcome,[7],inactive
same,outcome,[8],inactive
same,outcome,[9],inactive
same,outcome,[14],inactive
same,outcome,[13],inactive
same,outcome,[16],inactive
CCCCC(CC)COC(=O)CCCCCCCCC(=O)OCC(CC)CCCC (stereo not drawn),outcome,[1],inactive
same,outcome,[2],inactive
same,outcome,[3],inactive
same,outcome,[4],inactive
same,outcome,[5],inactive
same,outcome,[6],inactive
same,outcome,[7],inactive
same,outcome,[8],inactive
same,outcome,[9],inactive
same,outcome,[10],inactive
same,outcome,[11],inactive
same,outcome,[13],inactive
same,outcome,[15],inactive
